# CYP2C9 inh – inhibitors of human CYP2C9; P11712; CYP2C9 Supersomes, luciferin-H conversion, luminescence; inhibition, % at 5 µM; hit rate 20% among 96,000;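 active = blocking of liver enzyme CYP2C9 beyond about 50% at 5 µM, limit read from the data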
# Target sequence (P11712 whole entry, looked up): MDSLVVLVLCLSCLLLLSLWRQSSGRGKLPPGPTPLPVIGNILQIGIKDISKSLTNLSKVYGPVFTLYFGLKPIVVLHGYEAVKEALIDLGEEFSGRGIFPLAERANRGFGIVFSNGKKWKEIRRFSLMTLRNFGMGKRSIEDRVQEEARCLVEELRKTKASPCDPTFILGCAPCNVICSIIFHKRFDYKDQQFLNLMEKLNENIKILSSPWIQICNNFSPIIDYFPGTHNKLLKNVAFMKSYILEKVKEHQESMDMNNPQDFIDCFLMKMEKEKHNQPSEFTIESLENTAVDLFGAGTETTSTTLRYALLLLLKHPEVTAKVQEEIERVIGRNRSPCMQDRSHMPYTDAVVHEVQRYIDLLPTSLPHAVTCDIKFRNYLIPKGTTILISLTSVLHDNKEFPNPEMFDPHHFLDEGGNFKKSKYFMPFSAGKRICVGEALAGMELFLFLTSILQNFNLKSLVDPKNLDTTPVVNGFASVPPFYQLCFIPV
# CYP2C19 inhib – inhibitors of human CYP2C19; P33261; CYP2C19 Supersomes, luciferin-H EGE luminescence, 30 min; inhibition, % at 5 µM; hit rate 21% among 96,000; AID 778;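 active = CYP2C19 inhibition above a set limit at 5 µM in the primary screen, cut at about 50% in these data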;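 also: plate controls were negative control wells for no effect and 2.5 mM tranylcypromine positive control for full effect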
# CYP2C9 activ – CYP2C9 (human) activation. P11712. recombinant CYP2C9, luciferin-H conversion, luminescence; stronger effect = higher value; factor 1 = untreated enzyme, 0 = blocked. hit rate 1.4% among 96,000. activation factor at 5 µM. AID 1024;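 active = activation factor of 2 or more for CYP2C9 at a 5 µM dose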;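 also: 0 = sulfaphenazole-blocked wells and 1 = vehicle-only wells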
# CYP2C19 activ – activators of human cytochrome P450 2C19 | recombinant CYP2C19, luciferin-H EGE luminescence; stronger effect = higher value; 0 = fully inhibited enzyme, 1 = untreated enzyme | activation factor at 5 µM | 96,000 tested, under 10 active;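 active = activation factor of at least 2 at 5 µM in the primary screen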;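 also: 0 = wells with 2.5 mM tranylcypromine and 1 = vehicle-only wells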
# sEH inh – inhibitors of human soluble epoxide hydrolase | P34913 | hit rate 0.34% among 91,000 | inhibition, % at 2 µM | recombinant human sEH enzymatic activity assay; in the data active = inhibition above about 80%
# sEH activator – soluble epoxide hydrolase (human) activation; P34913; purified human sEH enzymatic activity, activator screen; activation, % at 2 µM; hit rate 0.04% among 91,000; AID 717; in the data active = activation above about 37%
# Active calls of the source: *; · = not tested or not shown. The list is not random: actives were taken first. Their share in the collection is about 27%.
SMILES,CYP2C9 inh,CYP2C19 inhib,CYP2C9 activ,CYP2C19 activ,sEH inh,sEH activator
O=S(=O)(c1cccc(S(=O)(=O)N2CCOCC2)c1)N1CCCCC1,24,41,0.8,0.6,2,-4
CC(C)NC(=O)/C(=C/c1ccco1)c1ccccc1,3,-9,1,1.1,12,-10
CCOC(=O)c1ccc(Oc2cc(C)nc(SC)n2)cc1,9,15,0.9,0.8,6,-5
Cc1ccc(OCc2nnc(SCC(=O)c3cccc([N+](=O)[O-])c3)n2C)cc1,13,-8,0.9,1.1,-1,1
CCOc1ccc2nc(NC(=O)C(CC)Sc3nc(C)cc(=O)[nH]3)sc2c1 (configuration not stated),68*,18,0.3,0.8,-5,4
CC(C)n1c(N2CCN(CC(=O)Nc3ccc4c(c3)OCCO4)CC2)nc2ccccc21,26,58*,0.7,0.4,5,-4
O=C(c1cc2ccccc2oc1=O)N(Cc1ccccc1)Cc1ccc2c(c1)OCO2,·,·,·,·,2,3
O=C(N/N=C/c1cc([N+](=O)[O-])ccc1N1CCNCC1)c1ccc([N+](=O)[O-])cc1,4,6,1,0.9,-9,6
CCOc1ccccc1NC(=O)CCS(=O)(=O)c1cccc2nonc12,8,67*,0.9,0.3,·,·
COC(=O)c1ccc(CON2C(=O)c3ccccc3C2=O)cc1,-8,15,1.1,0.9,8,-9
COc1ccc(S(=O)(=O)N2CCC(C(=O)N3CCCCCC3)CC2)cc1,-152,85*,2.5*,0.2,5,-5
CCOc1ccc(-n2c(SCC(=O)Nc3ccc4c(c3)OCO4)nc3c(c2=O)SCC3)cc1,59*,33,0.4,0.7,·,·
CC(C)NC(=O)C1CCCN(S(=O)(=O)c2ccc(-n3cnnn3)cc2)C1 (configuration not stated),51*,13,0.5,0.9,8,-10
O/N=C/c1cc(Br)ccc1OCc1ccccc1F,·,·,·,·,-11,10
COc1ccc(NC(=O)c2cccnc2C(=O)O)c(OC)c1,-4,-12,1,1.1,-1,0
COc1cccc(-c2ccc(=O)n(CC(=O)Nc3cc4c(cc3NC(C)=O)OCCO4)n2)c1,38,69*,0.6,0.3,-10,8
CS(=O)(=O)c1cccc(C(=O)NC(c2ccccc2)c2ccccc2)c1,97*,75*,0,0.3,-10,13
O=C(NCC(c1cccnc1)N1CCN(c2ccccc2F)CC1)c1cccc(Cl)c1 (configuration not stated),95*,91*,0.1,0.1,-9,11
CC(=O)C1=C(O)C(=O)N(CCNCCO)C1c1ccccc1 (configuration not stated),0,0,1,1,4,-5
COc1cc(/C=C2/SC(=O)N(Cc3ccccc3)C2=O)ccc1OCc1ccncc1,82*,80*,0.2,0.2,8,-10
CCOC(=O)C1=C(Cc2ccc(C)cc2)C(=O)c2ccccc2C1=O,61*,74*,0.4,0.3,8,-11
COc1ccc(NC(=O)c2nnn(Cc3ccc(SC)cc3)c2N)c(OC)c1,-147,5,2.5*,1,·,·
Cc1cc(C(F)(F)F)nn1CC(=O)N(C)C1CCCCC1,·,·,·,·,4,-4
O=C(NCC1CCCO1)C(c1cccnc1)N(C(=O)Cc1cccs1)c1cccnc1 (configuration not stated),-19,-17,1.2,1.2,-20,23
CCOc1cc(C2CC(=O)NC(SCC)=C2C#N)ccc1O (configuration not stated),27,33,0.7,0.7,·,·
SMILES,CYP2C9 inh,CYP2C19 inhib,CYP2C9 activ,CYP2C19 activ,sEH inh,sEH activator
CC(C)CSc1nc(N2CCOCC2)c2c(c1C#N)CC(C)(C)SC2,87*,26,0.1,0.7,0,0
CCOC(=O)c1[nH]c2cc(OC)c(OC)cc2c1NC(=O)C(C)N1CCN(Cc2ccccc2)CC1 (configuration not stated),15,8,0.8,0.9,-10,8
N#CCCN/N=C(/Cc1nc2ccccc2[nH]1)c1ccc(Cl)cc1,75*,98*,0.2,0,-6,6
O=C1CC(N2CCN(C/C=C/c3ccccc3)CC2)C(=O)N1Cc1cccs1 (configuration not stated),36,55*,0.6,0.4,3,-5
O=C(O)c1ccc(N2CCCCCC2)c(N2C(=O)c3ccccc3C2=O)c1,-9,-24,1.1,1.2,0,0
COc1ccc(NC(=O)C2CCCN2S(=O)(=O)c2ccc(C)cc2)cc1 (configuration not stated),75*,74*,0.3,0.3,-13,11
Cc1ccccc1C(C(=O)NC1CCCC1)N(C(=O)Cc1cccs1)c1ccc2c(c1)OCCO2 (configuration not stated),2,6,1,0.9,-6,7
Cc1ccc(CNC(=O)COC(=O)c2c(C)noc2C)cc1,6,86*,0.9,0.1,4,-4
Cn1nnnc1SCCNS(=O)(=O)c1ccccc1,-4,78*,1,0.2,5,-6
CCN(CC)N=Nc1[nH]nc2nc(C)cc(C)c12,6,-3,0.9,1,-12,14
COc1ccc2sc(C)nc2c1NC(C)=O,84*,18,0.2,0.8,6,-5
COc1ccc(C(=O)OCCN=C2NS(=O)(=O)c3ccccc32)cc1OC,49,19,0.5,0.8,-8,9
COC(=O)c1ccc(CSc2nnc3c(Cl)cc(Cl)cn23)o1,3,82*,1,0.2,10,-10
COc1ccc(CC(NC(C)=O)C(=O)NC2CCN(C(=O)NCc3ccccc3)CC2)cc1OC (configuration not stated),8,-4,0.9,1,20,-19
COc1cc(NC(=O)c2ccccc2)cc(OC)c1,7,19,0.9,0.8,·,·
Cc1ccccc1NCCNc1ccccc1C,23,83*,0.8,0.2,-11,6
CCOc1ccc2[nH]c(=O)c(C(c3nnnn3Cc3ccco3)N3CCCC(C)C3)cc2c1 (configuration not stated),79*,96*,0.2,0,0,0
COc1ccc(/C=C2\CCCC(C(=O)C(F)(F)F)=C2O)cc1,82*,-14,0.2,1.1,2,-2
CC1CCCN(CC(=O)Nc2ccc(S(=O)(=O)NC3CCCCC3)cc2)C1 (configuration not stated),52*,78*,0.5,0.2,23,-24
O=C(CCn1c(=O)oc2ccccc21)N1CCN(C(c2ccccc2)c2ccccc2)CC1,66*,4,0.3,1,·,·
CCOc1ccc(S(=O)(=O)N2CCN(c3ccc(C)cc3C)CC2)cc1,80*,54*,0.2,0.5,10,-11
CC(C)c1nc2n[nH]c(N)c2c2c1CSC(C)(C)C2,18,-12,0.8,1.1,6,-7
C=CCOc1nc2c(c(=O)n(Cc3ccc(Cl)c(Cl)c3)c(=O)n2C)n1C,·,·,·,·,8,-8

# Screens as filed in PubChem BioAssay.
